Set-up in all cases: scale not given: direction of the effect not stated beside the values
For assay [1], the target named is Protein translocase subunit SecA (Escherichia coli (strain K12)) (UniProt P10408). Description: Assay to Identify E. coli SecA ATPase Inhibitors. In kind it is functional. The following applies: 30 µM.
The target of assay [2] is T1, Ubiquitin-activating enzyme e1, putative (Leishmania donovani (strain BPK282A1)) (UniProt E9BSI1).
T1 sequence (whole entry): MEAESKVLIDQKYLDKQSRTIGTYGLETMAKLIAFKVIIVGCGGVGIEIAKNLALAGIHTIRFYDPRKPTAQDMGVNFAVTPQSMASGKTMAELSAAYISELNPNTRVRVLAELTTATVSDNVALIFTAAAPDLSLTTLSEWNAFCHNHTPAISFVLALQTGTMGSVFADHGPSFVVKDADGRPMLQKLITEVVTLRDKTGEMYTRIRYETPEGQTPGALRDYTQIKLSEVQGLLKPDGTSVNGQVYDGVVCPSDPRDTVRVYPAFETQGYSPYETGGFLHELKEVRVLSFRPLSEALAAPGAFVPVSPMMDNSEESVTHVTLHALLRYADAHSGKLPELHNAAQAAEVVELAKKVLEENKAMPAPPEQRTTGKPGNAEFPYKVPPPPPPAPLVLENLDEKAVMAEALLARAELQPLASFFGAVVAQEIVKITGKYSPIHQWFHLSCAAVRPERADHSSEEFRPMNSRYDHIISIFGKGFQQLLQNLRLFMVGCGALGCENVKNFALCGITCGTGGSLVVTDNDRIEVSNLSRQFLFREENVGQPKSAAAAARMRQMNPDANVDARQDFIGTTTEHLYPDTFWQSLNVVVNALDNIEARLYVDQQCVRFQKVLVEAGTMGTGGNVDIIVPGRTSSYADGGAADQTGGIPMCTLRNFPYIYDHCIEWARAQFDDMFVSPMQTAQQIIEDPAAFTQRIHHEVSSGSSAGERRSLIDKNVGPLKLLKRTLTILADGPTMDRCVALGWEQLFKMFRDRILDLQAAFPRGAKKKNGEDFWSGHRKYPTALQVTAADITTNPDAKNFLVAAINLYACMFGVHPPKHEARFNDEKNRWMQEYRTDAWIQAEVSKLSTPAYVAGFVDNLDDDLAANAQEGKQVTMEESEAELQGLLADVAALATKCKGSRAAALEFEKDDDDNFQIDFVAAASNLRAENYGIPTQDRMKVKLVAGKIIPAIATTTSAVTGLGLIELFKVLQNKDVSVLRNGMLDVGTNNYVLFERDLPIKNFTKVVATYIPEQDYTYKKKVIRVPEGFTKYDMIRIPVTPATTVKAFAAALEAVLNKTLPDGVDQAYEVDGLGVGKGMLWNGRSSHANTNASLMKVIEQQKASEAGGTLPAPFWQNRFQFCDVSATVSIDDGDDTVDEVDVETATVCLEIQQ
Nature of the assay: Leishmania donovani Ubiquitin Activating Enzyme (LdE1). In kind it is functional. The following applies: 30 µM.

Assay [3] has as its target Sialic acid-binding Ig-like lectin 9 (Homo sapiens) (UniProt Q9Y336). Description: Hs-Siglec9 ALPHAscreen SOP 20170721. As to conditions: 10 µM. (In general: In Alpha technology, singlet oxygen from a donor bead excites a nearby acceptor bead.)
Another assay concerns Trypanosoma cruzi. Nature of the assay: Trypanosoma cruzi phosphomannomutase and mannose-1-phosphate guanylyltransferase assay. In kind it is functional. As to conditions: 10 µM.
The target of assay [4] is T2, Arginase-2, mitochondrial (Homo sapiens) (UniProt P78540).
T2 sequence (whole entry): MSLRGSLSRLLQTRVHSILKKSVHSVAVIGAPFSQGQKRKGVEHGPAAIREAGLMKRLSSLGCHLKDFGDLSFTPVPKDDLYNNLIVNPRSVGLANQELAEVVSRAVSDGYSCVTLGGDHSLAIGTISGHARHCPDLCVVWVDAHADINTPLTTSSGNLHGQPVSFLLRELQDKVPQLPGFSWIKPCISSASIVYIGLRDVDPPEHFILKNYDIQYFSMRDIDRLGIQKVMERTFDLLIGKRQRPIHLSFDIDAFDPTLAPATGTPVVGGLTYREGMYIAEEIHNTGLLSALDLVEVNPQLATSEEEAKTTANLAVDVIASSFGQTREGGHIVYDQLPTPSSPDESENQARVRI
Description: in vitro enzyme assay to detect the production of urea directly proportional to the activity of Arginase II. Also: in the data most compounds retested in dose-response had high values. In kind it is functional. As to conditions: 33.3 µM.

Assay [5] concerns the target T3, Proteasome subunit beta (Trypanosoma cruzi) (UniProt O96673).
T3 sequence (whole entry): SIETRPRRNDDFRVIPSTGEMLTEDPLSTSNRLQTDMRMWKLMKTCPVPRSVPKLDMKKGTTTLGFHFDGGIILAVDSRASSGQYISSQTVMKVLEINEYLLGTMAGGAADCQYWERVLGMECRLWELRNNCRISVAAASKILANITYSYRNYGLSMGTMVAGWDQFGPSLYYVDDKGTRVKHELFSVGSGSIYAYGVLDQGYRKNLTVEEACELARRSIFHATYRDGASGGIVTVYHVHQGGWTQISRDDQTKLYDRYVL
Nature of the assay: Trypanosoma cruzi proteasome chymotrypsin-like activity (TcProtChymo) assay. Also: in the data most compounds retested in dose-response had high values. The assay is classed as functional. The following applies: 9.37 µM.

The species entered for a further assay is Homo sapiens. Nature of the assay: To identify inhibition of the IFN signalling (Jak-Stat) pathway via expression of an eGFP reporter gene under the control of an IFN-stimulated response element (ISRE) containing MxA promoter. The assay is classed as functional. The following applies: 30 µM.
Assay [6] addresses T4, Tyrosyl-tRNA synthetase, putative (Trypanosoma cruzi (strain CL Brener)) (UniProt Q4DSP6).
T4 sequence (whole entry): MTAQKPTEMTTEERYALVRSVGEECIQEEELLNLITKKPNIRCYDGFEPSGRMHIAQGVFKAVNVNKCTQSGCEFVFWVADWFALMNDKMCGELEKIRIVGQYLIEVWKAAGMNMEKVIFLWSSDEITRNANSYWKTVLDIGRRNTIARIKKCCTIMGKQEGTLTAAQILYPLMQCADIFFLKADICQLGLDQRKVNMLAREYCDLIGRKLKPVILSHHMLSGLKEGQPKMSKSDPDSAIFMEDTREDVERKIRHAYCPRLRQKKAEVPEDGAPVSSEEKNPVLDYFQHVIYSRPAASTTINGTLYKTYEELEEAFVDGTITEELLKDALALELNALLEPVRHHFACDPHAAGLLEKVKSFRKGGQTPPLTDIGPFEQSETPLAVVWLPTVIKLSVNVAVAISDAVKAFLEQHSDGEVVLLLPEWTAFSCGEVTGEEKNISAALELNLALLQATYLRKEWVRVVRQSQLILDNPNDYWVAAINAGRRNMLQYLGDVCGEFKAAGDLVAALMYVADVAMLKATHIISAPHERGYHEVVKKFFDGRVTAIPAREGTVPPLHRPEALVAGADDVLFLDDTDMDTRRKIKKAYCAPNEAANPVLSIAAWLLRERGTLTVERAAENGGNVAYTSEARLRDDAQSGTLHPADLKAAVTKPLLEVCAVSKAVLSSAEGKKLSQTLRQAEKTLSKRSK
Nature of the assay: Trypanosoma cruzi tyrosyl tRNA synthetase (TcYRS) _High Tyrosine SOP. Also: in the data most compounds retested in dose-response had high values. In kind it is functional. As to conditions: 30 µM.

Assay [7] deals with T4, Tyrosyl-tRNA synthetase, putative (Trypanosoma cruzi (strain CL Brener)). Nature of the assay: Trypanosoma cruzi tyrosyl tRNA synthetase (TcYRS) SOP. As to conditions: 30 µM. In kind it is functional.
The target in assay [8] is Chromo domain-containing protein 1 (Saccharomyces cerevisiae (strain ATCC 204508 / S288c) (Baker's yeast)) (UniProt P32657). Description: ScCHD-1 Enzyme Inhibition Assay. Also: in the data most compounds retested in dose-response had high values. The assay is classed as functional. The following applies: 30 µM.
Chromo domain-containing protein 1 (Saccharomyces cerevisiae (strain ATCC 204508 / S288c) (Baker's yeast)), sequence (P32657 whole entry, the tested form may be a part): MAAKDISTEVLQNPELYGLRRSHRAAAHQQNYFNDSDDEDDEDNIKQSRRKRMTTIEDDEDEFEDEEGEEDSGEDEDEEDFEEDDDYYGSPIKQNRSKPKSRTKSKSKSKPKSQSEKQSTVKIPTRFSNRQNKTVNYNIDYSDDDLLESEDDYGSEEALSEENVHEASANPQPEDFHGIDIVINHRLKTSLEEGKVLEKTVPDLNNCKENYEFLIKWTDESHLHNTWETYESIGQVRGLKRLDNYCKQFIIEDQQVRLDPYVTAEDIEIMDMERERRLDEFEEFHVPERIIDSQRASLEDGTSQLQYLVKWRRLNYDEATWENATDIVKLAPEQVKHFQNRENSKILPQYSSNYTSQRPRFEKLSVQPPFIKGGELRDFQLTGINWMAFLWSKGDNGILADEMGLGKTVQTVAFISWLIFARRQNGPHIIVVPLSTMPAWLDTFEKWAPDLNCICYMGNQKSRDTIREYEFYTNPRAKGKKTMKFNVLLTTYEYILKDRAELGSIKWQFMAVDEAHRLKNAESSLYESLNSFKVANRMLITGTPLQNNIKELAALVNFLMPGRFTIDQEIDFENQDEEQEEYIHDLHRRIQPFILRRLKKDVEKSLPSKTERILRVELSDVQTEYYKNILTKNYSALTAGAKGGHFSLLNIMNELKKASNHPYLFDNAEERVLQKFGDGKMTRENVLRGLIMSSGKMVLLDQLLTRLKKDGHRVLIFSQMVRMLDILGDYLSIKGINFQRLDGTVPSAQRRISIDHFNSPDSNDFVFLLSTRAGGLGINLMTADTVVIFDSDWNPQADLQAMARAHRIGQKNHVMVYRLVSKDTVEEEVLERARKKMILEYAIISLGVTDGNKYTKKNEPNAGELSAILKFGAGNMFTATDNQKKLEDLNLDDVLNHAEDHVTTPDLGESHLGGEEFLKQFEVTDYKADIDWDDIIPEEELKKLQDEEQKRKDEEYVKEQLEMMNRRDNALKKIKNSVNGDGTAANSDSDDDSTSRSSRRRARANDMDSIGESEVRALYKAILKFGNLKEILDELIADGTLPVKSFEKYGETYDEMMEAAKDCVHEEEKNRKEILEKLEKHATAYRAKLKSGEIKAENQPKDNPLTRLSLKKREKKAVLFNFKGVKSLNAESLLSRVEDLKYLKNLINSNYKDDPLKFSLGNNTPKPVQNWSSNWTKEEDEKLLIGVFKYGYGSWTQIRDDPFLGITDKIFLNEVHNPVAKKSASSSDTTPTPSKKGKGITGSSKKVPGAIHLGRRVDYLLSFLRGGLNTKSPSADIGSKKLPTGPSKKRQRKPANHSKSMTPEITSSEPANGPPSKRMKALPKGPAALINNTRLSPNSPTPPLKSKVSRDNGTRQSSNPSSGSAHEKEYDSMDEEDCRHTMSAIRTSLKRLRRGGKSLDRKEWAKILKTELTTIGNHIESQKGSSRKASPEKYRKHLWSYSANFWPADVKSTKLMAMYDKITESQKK

For part of these data: Measured potencies and affinities stand elsewhere.

Sialic acid-binding Ig-like lectin 9 (Homo sapiens), sequence (Q9Y336 whole entry): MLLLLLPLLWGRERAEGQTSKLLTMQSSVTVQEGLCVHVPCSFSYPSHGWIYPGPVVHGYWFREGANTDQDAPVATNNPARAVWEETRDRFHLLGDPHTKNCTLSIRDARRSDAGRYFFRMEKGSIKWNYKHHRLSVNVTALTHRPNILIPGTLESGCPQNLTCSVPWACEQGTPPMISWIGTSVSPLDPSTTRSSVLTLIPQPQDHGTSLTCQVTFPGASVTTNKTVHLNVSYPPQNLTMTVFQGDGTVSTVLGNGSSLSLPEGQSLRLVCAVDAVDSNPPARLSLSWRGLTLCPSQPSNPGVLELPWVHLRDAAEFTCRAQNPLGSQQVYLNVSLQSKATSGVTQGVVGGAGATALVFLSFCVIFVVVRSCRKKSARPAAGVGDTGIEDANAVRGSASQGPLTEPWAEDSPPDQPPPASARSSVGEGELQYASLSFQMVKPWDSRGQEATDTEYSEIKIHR
Protein translocase subunit SecA (Escherichia coli (strain K12)), sequence (P10408 whole entry): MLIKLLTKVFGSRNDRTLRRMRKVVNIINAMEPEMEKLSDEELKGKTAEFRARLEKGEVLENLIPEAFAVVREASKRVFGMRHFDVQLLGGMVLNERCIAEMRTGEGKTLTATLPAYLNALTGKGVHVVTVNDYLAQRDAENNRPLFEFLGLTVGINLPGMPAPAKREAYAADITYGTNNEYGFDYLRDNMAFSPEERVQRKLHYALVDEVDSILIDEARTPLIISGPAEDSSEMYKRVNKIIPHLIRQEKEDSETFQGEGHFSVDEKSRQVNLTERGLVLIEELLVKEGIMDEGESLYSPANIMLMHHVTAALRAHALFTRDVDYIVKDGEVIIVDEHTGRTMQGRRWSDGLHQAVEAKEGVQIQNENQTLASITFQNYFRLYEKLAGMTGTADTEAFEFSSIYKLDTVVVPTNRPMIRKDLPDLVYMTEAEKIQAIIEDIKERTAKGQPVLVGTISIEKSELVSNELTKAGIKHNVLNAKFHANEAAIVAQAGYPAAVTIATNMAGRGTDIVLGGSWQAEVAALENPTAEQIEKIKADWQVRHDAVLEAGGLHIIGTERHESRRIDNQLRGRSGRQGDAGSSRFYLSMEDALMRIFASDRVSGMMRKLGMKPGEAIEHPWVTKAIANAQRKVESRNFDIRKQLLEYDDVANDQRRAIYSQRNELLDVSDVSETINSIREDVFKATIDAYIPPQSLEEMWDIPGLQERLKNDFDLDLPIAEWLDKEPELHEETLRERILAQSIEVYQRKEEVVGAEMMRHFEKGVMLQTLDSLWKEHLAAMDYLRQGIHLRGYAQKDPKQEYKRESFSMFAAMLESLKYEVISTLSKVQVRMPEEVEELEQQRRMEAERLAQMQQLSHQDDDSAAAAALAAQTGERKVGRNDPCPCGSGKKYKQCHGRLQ

`CC(C)(O)CN1CCN(C(=O)c2cccnc2O)CC1`: the Percent Effect in assay [1] was -2.01%; in [2], -2.56%; in assay [3], 5.77%; with Trypanosoma cruzi, 7.98%; in assay [4], 2.46%; in assay [5] it was 9.13%. Also, the Percent Effect in the assay filed under Homo sapiens is -4.14%; in assay [6], 1.44%; in [7], 1.21%; in assay [8], -0.501%.

`O=C(CCOc1ccc(Cl)cc1)N1CCN(c2cnccn2)CC1`: the Percent Effect was -5.29% in assay [1]; 18.2% in [2]; 5.24% in assay [3]; -0.746% in the assay on Trypanosoma cruzi; 0.615% in assay [4]; 10.2% in assay [5]. The Percent Effect is 25.2% in the assay listed under Homo sapiens, 9.8% in assay [6], 21.2% in [7] and -8.03% in assay [8].

Take `CC(C(=O)N1CCCC1)N1CCC(c2nccn2Cc2cscn2)CC1` (stereo not given): the Percent Effect in [1] is -2.34%; in assay [2], 0%; in assay [3], 12.9%; with Trypanosoma cruzi, -3.4%; in [4] it was 5.94%; in assay [5], 13%. For the same compound, the Percent Effect in the assay filed under Homo sapiens is 3.46%; in [6], 6.92%; in [7], 12.2%; in [8] it was -3.89%.

For `COc1ncc(C2CC(=O)NCc3nc4ccccn4c32)cn1` (stereo not given), the Percent Effect in [1] is -5.62%; in assay [2], 5.41%; in [3], 1.68%; in the assay with Trypanosoma cruzi it was -1.46%; in assay [4] it was 1.75%; in [5] it was 6.34%. The Percent Effect in the assay filed under Homo sapiens was 3.05%; in [6] it was 7.98%; in assay [7] it was 14.6%; in [8] it was -1.5%.

Regarding `O=C(Nc1cccc2c1CCCC2)C1CCCN1c1nccs1` (stereo not given), the Percent Effect was -1.27% in [1]; 5.13% in assay [2]; 1.32% in assay [3]; -0.845% in the assay with Trypanosoma cruzi; 4.51% in assay [4]; 5.55% in assay [5]. Further, the Percent Effect was -6.07% in the assay filed under Homo sapiens, 8.13% in assay [6], 20.5% in [7] and 13.6% in assay [8].

As for `COc1cc(C)nc(N2CCN(C(=O)COCC(F)(F)F)CC2)n1`, the Percent Effect was -3.6% in [1]; 7.69% in [2]; -1.63% in [3]; -1.22% with Trypanosoma cruzi; 1.64% in assay [4]; 3.16% in assay [5]. The Percent Effect in the assay listed under Homo sapiens is 22.4%; in assay [6], 4.31%; in assay [7] it was 8.43%; in [8], -3.52%.

In the case of `CCc1cc(C(F)(F)F)c2c(C)nn(CC(=O)O)c2n1`, the Percent Effect in assay [1] was 2.1%; in assay [2], 9.33%; in [3], -6.26%; in the assay with Trypanosoma cruzi it was -4.14%; in assay [4], 9.29%; in assay [5], 11%. For the same compound, the Percent Effect was 15.7% in the assay filed under Homo sapiens, 1.06% in [6], 10% in assay [7] and -20.4% in [8].

With `Cc1cc2c(=O)n3c(nc2s1)CCN(Cc1cnc(C(C)C)nc1)CC3`, the Percent Effect was -1.05% in assay [1]; 4% in [2]; -0.31% in assay [3]; -7.69% in the assay on Trypanosoma cruzi; 3.98% in [4]; 5.91% in assay [5]. Moreover, the Percent Effect in the assay listed under Homo sapiens was 28.4%; in assay [6], 0%; in assay [7] it was 5%; in [8] it was -25.8%.

For the compound `COCCN1CCN(Cc2ccc(F)c(C)c2)[C@H]2CS(=O)(=O)C[C@H]21`, the Percent Effect in [1] is -6.45%; in assay [2], 10.8%; in assay [3] it was 28.9%; with Trypanosoma cruzi, 12.3%; in assay [4], 10.8%; in assay [5] it was 5.48%. In addition, the Percent Effect was -1.07% in the assay listed under Homo sapiens, 7.98% in assay [6], 17.1% in assay [7] and -4.27% in assay [8].

In the case of `CN(C)CCCn1ccnc1C1CCCN(c2cc(N)ncn2)C1` (stereo not given), the Percent Effect in [1] is -10.5%; in assay [2], 2.7%; in [3], 2.22%; in the assay with Trypanosoma cruzi, -3.59%; in assay [4], -2.45%; in assay [5] it was 4.97%. Besides, the Percent Effect is -11% in the assay listed under Homo sapiens, 7.98% in assay [6], 4.88% in [7] and 4.53% in assay [8].

Consider `O=c1cccnn1CC1CN(Cc2ccsc2)Cc2nccn2C1` (stereo not given), for which the Percent Effect in [1] is -8.45%; in [2] it was -40.3%; in [3], 11%; with Trypanosoma cruzi, -1.66%; in assay [4], 3.64%; in assay [5] it was 8.91%. The Percent Effect in the assay listed under Homo sapiens was -4.15%; in assay [6] it was 14.2%; in assay [7] it was 15.4%; in assay [8], 4.94%.

As to `COC(=O)NCc1cc2n(n1)CCCN(C(C)=O)C2`, the Percent Effect was -9.99% in [1]; 5.41% in assay [2]; -0.0271% in assay [3]; -3.98% with Trypanosoma cruzi; -2.45% in assay [4]; 7.19% in [5]. Besides, the Percent Effect was -0.185% in the assay filed under Homo sapiens, 4.79% in assay [6], 12.2% in assay [7] and -3.29% in [8].

Values taken from ChEMBL document CHEMBL3988442, “University of Dundee, Small-Polar-MMV Screening Library” (2021).
